About 2,700 (0.93%) of roughly 290,000 compounds were called active. The rule behind the calls is not given here. Only a selection was taken, and actives are over-represented in it overall.
Target: Eukaryotic translation initiation factor 4H (Homo sapiens) (UniProt Q15056)
Assay: human eIF4H binding inhibitors, primary screen, translation initiation inhibitor project, biochemical, uHTS, fluorescence polarization (AID 2012);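 note: calls also rest on retests at 20 µM and on dose response follow-up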
Conditions: eIF4H fluorescence polarization binding assay, stronger effect = higher value

SMILES	inhibition (at 35 µM)	inhibition (confirmation average, at 20 µM) [%]
CN1CCN(C(=O)c2ccc(NS(=O)(=O)c3ccccc3)cc2)CC1	-6.4% (inactive)	–
COc1ccc(S(=O)(=O)Nc2ccccc2C(=O)N2CCCC2)cc1C	-2.4% (inactive)	–
CCOc1ncccc1C(=O)NCCc1ccc(OC)cc1	-1.9% (inactive)	–
Cc1cc(C)c2nc(NC(=O)C3CCCO3)sc2c1 (stereo not given)	-3.8% (inactive)	–
COc1ccc(-c2noc(CNC(=O)C(C)Oc3ccccc3)n2)cc1 (stereo not given)	-4.8% (inactive)	–
O=C(CSCc1ccccc1)N1CCc2ccccc21	2.4% (inactive)	–
COc1ccccc1C1=Nc2cccc3cccc(c23)N1	99.8% (active)	108
Cc1cc2ccccn2c1C(=O)c1cccc(F)c1	-9.7% (inactive)	–
CO/N=C(\N)c1ccc([N+](=O)[O-])cc1	0.6% (inactive)	–
COc1ccc(C)cc1-n1nnnc1SCC(=O)c1cc(C)n(Cc2ccco2)c1C	64.8% (active)	–
Cc1cccc(C(=O)NC(=S)N(C)C2CCCCC2)c1	-8.7% (inactive)	–
CC(=O)c1ccc(N2CCN(C(=O)C3CCN(S(=O)(=O)c4ccc5c(c4)CC(C)N5C(=O)C4CC4)CC3)CC2)cc1 (stereo not given)	-9.3% (inactive)	–
CN1C(=O)/C(=C/c2ccco2)SC1=Nc1cccc(C(=O)O)c1	99% (active)	106
COc1ccccc1NC(=O)CCC(=O)OC(C)C(=O)c1ccccc1 (stereo not given)	1.3% (inactive)	–
Cc1cccc(NC(=O)c2sc3nc(N4CCOCC4)c4c(c3c2N)CCCC4)c1	-4.2% (inactive)	–
COc1cccc(NC(=O)C2CCCN(c3ncnc4c3nc3n4CCCCC3)C2)c1 (stereo not given)	2.9% (inactive)	–
CCc1ccccc1NC(=O)CN(C)C(=O)COc1ccc(C)nc1[N+](=O)[O-]	1.9% (inactive)	–
O=C(CCCN1C(=O)/C(=C/c2ccco2)SC1=S)Nc1ccccc1	77.4% (inactive)	3.8
CCc1ccc(NC(=O)CN2CCC(C(=O)c3ccc(OC)cc3)CC2)cc1	-2.2% (inactive)	–
CC[C@]1(c2ccccc2OC)C(=O)N(C(=O)OC)N1C(=O)OC	2.4% (inactive)	–
COc1ccc(-c2nonc2NC(=O)c2oc3ccc(F)cc3c2C)cc1OC	-3.8% (inactive)	–
Cc1ccc(C(=O)Oc2coc(CSc3nnc(NC(=O)c4cccs4)s3)cc2=O)cc1C	65.8% (active)	85.6
O=[N+]([O-])c1ccccc1/C=C/CN1CCCC(CO)C1 (stereo not given)	-4.3% (inactive)	–
Cc1ccc(S(=O)(=O)N(CC(=O)Nc2cccnc2)c2ccc(Br)cc2)cc1	2% (inactive)	–

SMILES	inhibition (at 35 µM)	inhibition (confirmation average, at 20 µM) [%]
O=C(O)c1cc(S(=O)(=O)NC2CCCc3ccccc32)ccc1O (stereo not given)	-2.4% (inactive)	–
CN(C(=O)COC(=O)c1nc(Cl)ccc1Cl)C1CCS(=O)(=O)C1 (stereo not given)	10.5% (inactive)	–
Fc1cccc(Cl)c1CSc1ccc(-c2ccco2)nn1	49.1% (inactive)	–
O=C(N/C(=C\c1ccc([N+](=O)[O-])cc1)C(=O)N1CCOCC1)c1cccc(Br)c1	7.9% (inactive)	–
COC(=O)[C@H](Cc1ccccc1)NC(=O)Nc1ccc(OC)cc1	2.4% (inactive)	–
O=C(/C=C/c1ccco1)Nc1ccc(Oc2ccccc2)cc1	2.4% (inactive)	–
Cc1ccc(NC(=O)c2ccc(Oc3ncccn3)cc2)cc1	0.1% (inactive)	–
Fc1cc(F)c2nc(Nc3nc4c(F)cccc4s3)sc2c1	11.5% (inactive)	–
Cc1ccc(OCc2cc(C(=O)N(C)CCn3ccnc3C)no2)cc1C	-8.6% (inactive)	–
Cn1cccc1/C=C1\SC(=O)N(CC(=O)Nc2ccc(F)cc2)C1=O	1.6% (inactive)	–
Cc1ccc(-c2csc(N(Cc3ccco3)C(=O)c3cccs3)n2)cc1	-15.6% (inactive)	–
O=C(Nc1ncc2c(n1)CC(c1ccco1)CC2=O)c1ccc(Cl)cc1 (stereo not given)	83.6% (active)	–
COc1cnc(-c2ccccn2)nc1Oc1ccc(C(C)(C)C)cc1	11.9% (inactive)	–
COc1ccc(N(CC(=O)Nc2cc(OC)ccc2OC)S(=O)(=O)c2c(C)noc2C)cc1	-10.2% (inactive)	–
NS(=O)(=O)c1ccc(NC(=O)COC(=O)c2ccco2)cc1	-10.4% (active)	80.1
CCOc1ccc(S(=O)(=O)Nc2ccc(OC)nc2)cc1	-8.8% (inactive)	–
Cc1cc(=O)oc(C)c1C(=O)NCCN(C)Cc1ccccc1	6.6% (inactive)	–
Cc1cc(CNC(=O)C2CCC(=O)N(CCc3ccc(Cl)cc3)C2)no1 (stereo not given)	-0.4% (inactive)	–
O=C(Nc1ncc2c(n1)-c1ccccc1OC2)c1ccc(Cl)cc1	-10.3% (inactive)	–
Cc1cc(C)n(Cc2cnc(N3CCOCC3)s2)n1	-7.9% (active)	107
CCOc1ccc(NC(=O)c2ccc(NC(=O)C3CCCO3)cc2)cc1 (stereo not given)	-9.4% (inactive)	–
Cc1ccc(S(=O)(=O)NC(=O)c2cccc(C)c2)cc1	-5% (inactive)	–
Clc1ccccc1CSc1nnc(-c2ccco2)c(-c2ccco2)n1	96.6% (active)	94.4
COc1ccc(Cc2nnc(NC(=O)Cc3cccs3)s2)cc1	71.3% (active)	–

SMILES	inhibition (at 35 µM)	inhibition (confirmation average, at 20 µM) [%]
CCOc1ccc(N(C)S(=O)(=O)c2cnc[nH]2)cc1	-1% (inactive)	–
CN1CCc2c(sc3c2c(NCc2ccco2)nc2nnnn23)C1	68% (active)	–
CCC(C)Cn1c(O)cc2nn(-c3nc4ccccc4s3)c(=O)c-2c1C (stereo not given)	89.6% (active)	–
Cc1ccc(CCC(=O)Nc2ncc(Cc3cc(Cl)ccc3Cl)s2)o1	1.5% (inactive)	–
CC(C(=O)Nc1ccc(O)c(C(=O)O)c1)N1C(=O)/C(=C/c2cccs2)SC1=S (stereo not given)	-4.3% (inactive)	–
Cc1ccc2[nH]c(=O)c(CN(C)S(=O)(=O)c3cccc4nonc34)cc2c1	-5.4% (inactive)	–
COC(=O)c1sccc1NC(=O)COc1ccc(Cl)cc1	-2% (active)	90
CC(=O)NC(Cc1ccc(F)c(F)c1)C(=O)NC1CCN(C(=O)c2ccc(C)cc2)CC1 (stereo not given)	-14.2% (inactive)	–
O=[N+]([O-])c1ccccc1/C=N/n1c(COc2ccccc2)n[nH]c1=S	-1.1% (inactive)	–
CCN(CC(=O)NCc1cccs1)C(=O)c1cccc(S(=O)(=O)Nc2ccccc2OC)c1	35.7% (active)	53.9
CCc1nc(N2CCN(C(C)=O)CC2)c2c3c(sc2n1)CCCC3	-5.1% (inactive)	–
COc1ccccc1OCCCC(=O)Nc1ccc2c(c1)OCCO2	-2.5% (inactive)	–
CC(=O)c1ccc(NC(=O)CCc2nnc3ccc(NCc4ccco4)nn23)cc1	38.5% (inactive)	–
CN(C(=O)c1ccno1)c1nnc(-c2cccnc2)s1	-2.8% (inactive)	–
Cc1ccc(S(=O)(=O)N2CCC(C)CC2)cc1C(=O)NCc1ccccn1	-2.5% (inactive)	–
CCC1C(=O)NCCN1C(=O)c1ccc2nc(Cc3ccc(OC)cc3)oc2c1 (stereo not given)	-1.1% (inactive)	–
O=C(O)Cn1c(Cc2ccccc2)nc2ccccc21	-6.9% (inactive)	–
Cc1ccc(C)n1C(Cc1ccccc1)C(=O)O (stereo not given)	83% (active)	–
CNc1nc(-c2ccccc2)cc(-c2ccccc2)n1	-3.9% (inactive)	–
CC(C)NC(=O)C(=O)N/N=C/c1ccco1	-8.2% (inactive)	–
Cn1c(N)cc(-c2ccc(F)cc2)c(C#N)c1=O	-11% (active)	108
CCc1nnc(NC(=O)c2nc3nccc(C)n3n2)s1	-4% (inactive)	–
COc1ccc(Cl)cc1NC(=O)CCS(=O)(=O)c1ccc(Br)cc1	84.2% (active)	–
CC(Cc1ccccc1)C(=O)N(C)Cc1ccccc1 (stereo not given)	-2.7% (inactive)	–

SMILES	inhibition (at 35 µM)	inhibition (confirmation average, at 20 µM) [%]
O=[N+]([O-])c1ccc(NC(=S)N2CCN(c3ccccn3)CC2)cc1	-4.4% (inactive)	–
Nc1ccc(S(=O)(=O)NC(=O)c2ccccc2)cc1	-6.9% (active)	95.5
CCCCOC(=O)c1[nH]c(C)c(C(=O)OC)c1C	4.8% (inactive)	–
O=C(CN1C(=O)C2C3C=CC(C3)C2C1=O)NCCc1ccccc1Cl (stereo not given)	-10.5% (inactive)	–
CCC(Oc1ccccc1C)C(=O)Nc1ccc(S(=O)(=O)Nc2cc(C)on2)cc1 (stereo not given)	-3.3% (inactive)	–
Cc1ccnc(NC(=O)CCNS(=O)(=O)c2ccc(C)c(C)c2)c1	-10.9% (inactive)	–
COc1ccccc1OCc1ccc(C(=O)NC(C)c2ccccc2)o1 (stereo not given)	-6.4% (inactive)	–
Cn1c(-c2ccco2)nc2cc3ccccc3cc21	4.9% (inactive)	–
Cc1ccc(O)c(NC(=O)c2cc(-c3ccco3)on2)c1	-14.1% (inactive)	–
CC(C)n1c(COc2ccccc2)nc2ccccc21	-1.5% (inactive)	–
CCc1ccc(-c2nc(SCC(=O)NC3CCCC3)n[nH]2)cc1	45.6% (inactive)	–
Oc1ccc(-c2cccc(-c3ccc(O)cc3)c2)cc1	2% (inactive)	–
COc1ccccc1NC(=O)CSc1nnc(C)n1CC1CCCO1 (stereo not given)	-1.3% (inactive)	–
COc1ccc(OC)c(Nc2nc(-c3ccc(O)c(O)c3)cs2)c1	65.5% (active)	–
COc1ccccc1NC(=S)N1CCN(c2ccc(F)cc2)CC1	-0.9% (inactive)	–
COCC(C)n1c(C)cc(C(=O)COc2ccc(C)nc2[N+](=O)[O-])c1C (stereo not given)	70.1% (active)	70.5
Cc1cc(C)c(C(N)=O)c(Cl)n1	19.4% (active)	93.1
COc1ccc(-c2c(-c3ccc(OC)cc3O)nc(C)nc2C(F)(F)F)cc1	-5.5% (inactive)	–
Cc1cc([N+](=O)[O-])ccc1NC(=O)C1CCCO1 (stereo not given)	-1.7% (inactive)	–
COc1ccccc1N1CC(C(=O)Nc2nnc(SCC(=O)NCC3CCCO3)s2)CC1=O (stereo not given)	-4% (inactive)	–
COCc1ccc(CN2CCC(Oc3ccc(C(=O)NCc4ccccn4)cc3)CC2)o1	-2.5% (inactive)	–
O=C(CCN1C(=O)[C@@H]2Cc3ccccc3CN2C1=O)NCc1ccccc1	-0.5% (inactive)	–
COc1ccc(C(=O)/C=C/c2ccc(-c3ccccc3)cc2)cc1CSCC(=O)O	82.3% (inactive)	47.3
CC(CC(=O)N1CCN(S(=O)(=O)c2ccccc2)CC1)n1cncn1 (stereo not given)	-2.7% (inactive)	–
